These results are taken from PubChem BioAssay (NCATS).

Values joined by “and” are separate entries in the source; they are usually repeats but may differ in a detail not shown here. Equal entries are not always repeated. Records with an inconclusive call do not appear. Active and inactive are the calls of the source. Unless noted, calls follow the shape of the dose curve; as a rule, active = well fitted curve in the direction sought with a large enough effect; inconclusive = small, poorly fitted or top-dose-only effect, or another doubt; inactive = no such curve, though single readings can be large; an effect the other way counts as inactive or inconclusive.

For assay [1], the system named is Zika virus NS2B-NS3 protease (linked construct). Description: Primary screen NINDS Rhodamine qHTS for Zika virus inhibitors (AID 1347160). Also: % is scaled to controls: 0 for no effect and ±100 for the full control effect; nearly all actives have a fitted effect of over 55% in size. In a few lines:
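Aprotinin served as in-plate control. Conditions: 25 nM linked NS2B-NS3, pH 8.0 Tris buffer, titrated compounds, 15 min preincubation and 15 min reaction with 1.5 microM Rhod110 substrate at room temperature.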
(In general: qHTS replaces the single test concentration by a dilution series.)

A short description of assay [2]: Primary qHTS for inhibitors of nuclear receptor binding SET domain protein 2 (NSD2) in an RCH-ACV wild type WT cells (2C) (AID 1645877). Also: nearly all actives have a fitted effect of over 70% in size. Also: potency is read from the fitted curve at half-maximal effect.
The target of assay [3] is Glutathione peroxidase 1 (Homo sapiens) (UniProt P07203). Description: Primary qHTS Assay for Inhibitors of Recombinant Selenoprotein Glutathione Peroxidase 1 (GPX1) (AID 1845191). Also: nearly all actives have a fitted effect of over 65% in size. In a few lines: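 NADPH consumption tracked by fluorescence at 340/450 nm between t=0 and t=15 min, room temperature. Final mix: 10 nM GPX1, 100 nM glutathione reductase, 1 mM GSH, 0.5 mM NADPH, 0.5 mM cumene hydroperoxide, 0.01% BSA; 30 min compound–enzyme preincubation.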
Glutathione peroxidase 1 (Homo sapiens), sequence (P07203 whole entry, looked up): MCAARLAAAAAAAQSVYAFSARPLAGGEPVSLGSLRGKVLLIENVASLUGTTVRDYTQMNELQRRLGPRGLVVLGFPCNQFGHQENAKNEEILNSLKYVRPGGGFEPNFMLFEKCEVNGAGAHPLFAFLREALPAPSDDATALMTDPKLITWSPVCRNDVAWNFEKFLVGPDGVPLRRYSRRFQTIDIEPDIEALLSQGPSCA

Assay [4] in a line: Primary fluorescence-based thiol-reactive (MSTI) qHTS assay for identification of artifact compounds. (AID 1845221).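 Also: thiol-reactive compounds lower the probe fluorescence signal; nearly all actives have a fitted effect of over 65% in size.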 In a few lines:
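Curve-fitted percent inhibition (4-parameter Hill) derived from fluorescence, Ex 525/Em 598 nm, scaled with Acetyl-MSTI and MSTI; 1 h incubation at room temperature.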

Another assay relates to NIH3T3. The experiment in a line: qHTS assay to identify novel small-molecules to repurpose for Merkel cell carcinoma treatment (AID 1296009). Also: nearly all actives have a fitted effect of over 60% in size. The note with it: MCC and control cell lines, CellTiter-Glo viability, 72 h; at 44.8 µM (top of the series) unless noted. In a few lines:
(§1)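 Cell viability, measured as CellTiter-Glo luminescence, was normalized between DMSO and no-cell wells. The cells had been exposed to 8- or 11-point compound dilutions for 72 hr at 37 degree celsius.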

In a further assay the test system is HeLa. Description: Primary qHTS to identify gynecologic anti-cancer compounds using libraries of approved drugs and bioactive compounds (AID 1345084). Also: nearly all actives have a fitted effect of over 55% in size. Also: potency is read from the fitted curve at half-maximal effect. The note with it: Gynecologic cancer cell panel viability, ATPlite luminescence, 48 h; series mostly up to 57.5 µM. In a few lines: (§2)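 Cytotoxicity screen measuring ATP content by luciferase luminescence. Each compound is applied at five concentrations for 48 h at 37 C with 5% CO2.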

Assay [5] can be described thus: P-glycoprotein substrates identified in KB-3-1 adenocarcinoma cell line, qHTS therapeutic library screen (AID 1346986). Also: nearly all actives have a fitted effect of over 60% in size.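 Also: potency is read from the fitted curve at half-maximal effect; potency is for cytotoxicity meaning loss of cell viability.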 The essentials: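 Viability read by CellTiter-Glo after 72 h compound exposure in dose-response of KB-3-1 and KB-8-5-11 (P-gp-high) cells. Hits needed AC50 < 10 uM, >50% maximum response and curve class -1.1 to -2.4. Cherry-picks retested ± tariquidar, including pcDNA/MDR-19 HEK-293 pair.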

In assay [6] the test system is Zika virus NS2B-NS3 protease (unlinked complex). Description: Primary screen GU Rhodamine qHTS for Zika virus inhibitors: Unlinked NS2B-NS3 protease assay (AID 1347159). In a few lines:
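Buffer 10 mM Tris-HCl pH 8.0, 0.01% Tween 20. Unlinked protease 25 nM; compound preincubation 15 min, RT, protected from light. Substrate Rhod110, 1.5 microM; ~15% conversion in 15 min.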

The nature of assay [7]: Primary redox qHTS assay for identification of artifact compounds. (AID 1845223).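 Also: 0% = DMSO and 100% = reference compound.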 In a few lines:
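Redox-cycling detection via DTT (250 uM final) oxidation coupled to Amplex Red (25 uM)/HRP (250 mU/mL) in HBSS. 15 min preincubation plus 30 min after DTT, room temperature. Ex/Em 525/598 nm; 4-parameter Hill fit against DMSO and 10 uM DA3003.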

Another assay concerns CRL-7250. The experiment in a line: qHTS assay to identify novel small-molecules to repurpose for Merkel cell carcinoma treatment (AID 1296009). Also: nearly all actives have a fitted effect of over 60% in size. The note with it: MCC and control cell lines, CellTiter-Glo viability, 72 h; series mostly up to 92 µM. In a few lines: as §1
The subject of a further assay is SKOV3. Description: Primary qHTS to identify gynecologic anti-cancer compounds using libraries of approved drugs and bioactive compounds (AID 1345084). Also: nearly all actives have a fitted effect of over 55% in size. Also: potency is read from the fitted curve at half-maximal effect. The note with it: Gynecologic cancer cell panel viability, ATPlite luminescence, 48 h; series mostly up to 57.5 µM. The essentials: as §2
The test system of the next assay is HACAT. The experiment in a line: qHTS assay to identify novel small-molecules to repurpose for Merkel cell carcinoma treatment (AID 1296009). Also: nearly all actives have a fitted effect of over 60% in size. The note with it: MCC and control cell lines, CellTiter-Glo viability, 72 h; at 44.8 µM (top of the series) unless noted. The essentials: as §1
The target of assay [8] is Cytochrome P450 2C9 (Homo sapiens) (UniProt P11712). The experiment in a line: Cytochrome P450 family 2 subfamily C member 9 (CYP2C9) small molecule antagonists: luciferase biochemical (cell-free) qHTS assay (AID 1645842; active = well fitted curve in the direction sought with a large enough effect in the repeat runs; an effect the other way counts as inactive or inconclusive; also: potency is read from the fitted curve at half-maximal effect; nearly all actives have a fitted effect of over 55% in size). In a few lines:
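P450-Glo CYP2C9 system: proluciferin substrate with enzyme in mix containing 0.4% BSA, 10 min at room temperature, then NADPH regeneration solution added and incubated 1 h at 37C. Detection reagent stopped reaction; luminescence read after 20 min as RLU.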

For assay [9], the target named is Cytochrome P450 2D6 (Homo sapiens) (UniProt P10635). Description: Cytochrome P450 family 2 subfamily D member 6 (CYP2D6) small molecule antagonists: luciferase biochemical (cell-free) qHTS assay (AID 1645840; active = well fitted curve in the direction sought with a large enough effect in the repeat runs; an effect the other way counts as inactive or inconclusive). In a few lines: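 P450-Glo CYP2D6 system: proluciferin substrate converted by enzyme to luciferin, read by luminescence proportional to activity. Enzyme-substrate mix with compound 10 min at room temperature, then NADPH regeneration 1 h before detection reagent.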
Cytochrome P450 2D6 (Homo sapiens), sequence (P10635 whole entry, looked up): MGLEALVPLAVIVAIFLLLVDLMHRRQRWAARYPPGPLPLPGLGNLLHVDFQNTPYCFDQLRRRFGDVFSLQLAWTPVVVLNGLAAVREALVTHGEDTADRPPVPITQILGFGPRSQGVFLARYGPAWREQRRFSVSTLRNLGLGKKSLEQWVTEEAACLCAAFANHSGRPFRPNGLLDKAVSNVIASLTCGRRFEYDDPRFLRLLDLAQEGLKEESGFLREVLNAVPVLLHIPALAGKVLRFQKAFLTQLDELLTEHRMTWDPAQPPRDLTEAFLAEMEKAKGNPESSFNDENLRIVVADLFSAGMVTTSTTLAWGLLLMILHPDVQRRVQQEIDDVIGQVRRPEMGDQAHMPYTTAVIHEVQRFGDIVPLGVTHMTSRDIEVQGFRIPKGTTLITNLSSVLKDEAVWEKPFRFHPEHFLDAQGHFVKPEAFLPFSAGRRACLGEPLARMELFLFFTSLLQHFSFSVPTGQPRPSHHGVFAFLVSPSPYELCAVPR

Assay [10] can be described thus: Cytotoxicity counterscreen for inhibitors of SARS-CoV-2 cell entry (AID 1645845; calls by dose curve; also: % is scaled to controls: 0 for no effect and ±100 for the full control effect; nearly all actives have a fitted effect of over 50% in size). The essentials:
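ATP-content luminescence (ATPLite 1step, 15 min RT) read after 48 h compound exposure of Expi293F cells stably expressing human ACE2; normalized to cells-only wells and media-only wells.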
(The purpose of a counterscreen is to sort out artefacts and off-target activity.)

The nature of assay [11]: Primary qHTS to identify inhibitors of SARS-CoV-2 cell entry (AID 1645846; calls by dose curve; also: potency is read from the fitted curve at half-maximal effect; nearly all actives have a fitted effect of over 45% in size). The note with it: activity change, negative = inhibition: at 57.1 µM (top of the series) unless noted. In a few lines: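 Inhibition of spike-mediated entry was scored in human ACE2-transfected Expi293F cells. Particles were MLV-pseudotyped with Wuhan-Hu-1 S carrying a 19-aa C-terminal deletion; signal was luciferase after two days, scaled between spike PP and fusion-protein-free PP.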

Assay [12] in a line: qHTS drug screen for cell cycle checkpoint inhibitors in PARPi-resistant BRCA-mutant ovarian cancer cell lines. (AID 1963452; calls by dose curve). The following applies: PEO1/OlaR viability, CellTiter-Glo luminescence, 96 h, stronger effect = lower value. In a few lines:
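PEO1, PEO4 and PEO1/OlaR ovarian cancer cells, 600 per well, exposed 96 h at 37C to a dilution series. Viability read by CellTiter-Glo luminescence, normalized to DMSO and empty wells; activity summarized as Z-AUC.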

Cytochrome P450 2C9 (Homo sapiens), sequence (P11712 whole entry, looked up): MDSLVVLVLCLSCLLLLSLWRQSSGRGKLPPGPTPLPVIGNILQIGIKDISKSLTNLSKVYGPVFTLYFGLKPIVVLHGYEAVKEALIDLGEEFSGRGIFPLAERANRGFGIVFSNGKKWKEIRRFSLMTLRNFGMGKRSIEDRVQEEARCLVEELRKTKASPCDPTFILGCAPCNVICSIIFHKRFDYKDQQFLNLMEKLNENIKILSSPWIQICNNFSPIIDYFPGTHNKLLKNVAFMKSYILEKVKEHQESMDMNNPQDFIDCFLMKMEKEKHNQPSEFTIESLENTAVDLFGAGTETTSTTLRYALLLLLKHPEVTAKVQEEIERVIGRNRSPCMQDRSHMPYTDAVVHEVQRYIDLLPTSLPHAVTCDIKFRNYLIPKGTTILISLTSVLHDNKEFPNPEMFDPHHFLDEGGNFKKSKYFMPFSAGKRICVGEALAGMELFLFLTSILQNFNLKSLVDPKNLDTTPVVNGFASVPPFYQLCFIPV

Take `COC1C(O)C(C)OC(OC2C(CO)O[C@@H](O[C@@H]3CC4CCC5C(CC[C@]6(C)[C@@H](C7=CC(=O)OC7)CC[C@]56O)[C@@]4(C)[C@H](OC(C)=O)C3)C(O)C2O)C1O` (stereo not given in full): the Potency result in assay [1], in assay [3] and in [4] was “inactive” each time. In addition, the Potency was 2420 nM (active) in assay [2] and 10000 nM (active) with HeLa. The outcome with NIH3T3 is “inactive [at 17.4 µM]”.
Turning to `C[C@@]1(CO)[C@H](O)CC[C@@]2(C)[C@H]1CC[C@H]1C[C@@H]3C[C@@]12CC[C@]3(O)CO`, the Potency result (in [3]; with HeLa) was “inactive” each time.
Regarding `CC1=CC2/C=C(\C)CCCC(O)/C=C/C(=O)OC23C(=O)NC(CC(C)C)C3C1C` (stereo not given), the Potency entry in [5], in assay [6], in assay [1], in [2], in assay [4] and in [7] was “inactive” throughout. Moreover, the Potency result in the assay on CRL-7250, with HeLa and with SKOV3 was “inactive” in each case.
On to `C[C@]12CC[C@H]3[C@@H](CCC4=C/C(=N/OCC(=O)O)CC[C@@]43C)[C@@H]1CC[C@@H]2O`, for which the Potency entry in [5], in assay [6], in assay [1], in [2], in assay [3] and in assay [4] was “inactive” throughout. The Potency entry (in [7]; in the assay on SKOV3) was “inactive” throughout.
In the case of `C[C@]12CC[C@H](O)C[C@H]1CC[C@@H]1[C@@H]2[C@H](O)C(=O)[C@]2(C)[C@@H](c3ccc(=O)oc3)CC[C@]12O`, the Potency entry in [6], in [1], in [3] and in assay [7] was “inactive” in each case.
Turning to `C=CC/C=C\C/C=C\CCCCCCCc1cc(O)cc(O)c1`, the Potency result (in [1]; in assay [4]; in assay [7]; with HeLa; in the assay with SKOV3) was “inactive” each time. Further, the call with HACAT was inactive.
With `C[C@@H]1C[C@@H](O)[C@]2(O)O[C@@H]3C[C@@]4(C=O)C(CC[C@@H]5C4CC[C@]4(C)[C@@H](C6=CC(=O)OC6)CC[C@]54O)C[C@H]3O[C@@H]2O1` (stereo not given in full), the Potency result in assay [6], in assay [1] and in assay [7] was “inactive” each time. Besides, in assay [2], the Potency is 79.6 nM (active).
In the case of `CCC1=CC2CN3CCc4c([nH]c5ccccc45)[C@@](C(=O)OC)(C2)[C@@H]13`, the Potency result in [1], in assay [3] and in assay [7] was “inactive” each time.
With `CCc1nn(C)c(C(=O)NCc2ccc(Oc3ccc(C)cc3)cc2)c1Cl`, the Potency entry (in [6]; in assay [1]; in [3]; in assay [4]; in assay [7]; in the assay with HeLa) was “inactive” in each case. Further, the Potency in assay [8] was 5350 nM (active).
Take `C=C1[C@@H](C)C2[C@H](Cc3ccccc3)NC(=O)[C@@]23C(/C=C/C[C@H](C)C[C@@](C)(O)/C=C/[C@@H]3OC(C)=O)[C@@H]1O` (stereo not given in full): the Potency entry in [6], in [3] and in [4] was “inactive” in each case. In addition, the Potency in assay [2] is 205 nM (active).
Consider `CN1C[C@@H]2CN(c3ccc(-c4ccccc4)nn3)C[C@@H]2C1`, for which the Potency entry in assay [6], in assay [1], in assay [9], in assay [2], in assay [3] and in assay [4] was “inactive” throughout. Besides, the Potency result (in assay [7]; with HeLa; in the assay on SKOV3) was “inactive” throughout. Also, in the assay on NIH3T3, the result was inactive.
With `C[C@H]1CCC/C=C/C2C[C@H](O)C[C@H]2[C@H](O)/C=C/C(=O)O1` (stereo not given in full), the Potency is 146 nM (active) in assay [5]; 1000 nM (active) in assay [11]; 163 nM (active) and 417 nM (active) in assay [2]; 355 nM (active) in the assay on HeLa. In addition, the Potency result in assay [6], in [1], in assay [10], in [3] and in [7] was “inactive” throughout. For the same molecule, the Z-AUC was -0.883 (inactive) in [12], -1.19 in [12] (measured here: PEO1 parental Z-AUC) and -1.2 in [12] (measured here: PEO4 Z-AUC).
